# Measurements as given in the supplement of paper PMC5940239.
# A number with no mark means an inactive call.
# Tested on: Madurella mycetomatis MM55
# Assay: percent growth relative to solvent control; higher = less inhibition, active = 20 or less
# Conditions: 100 µM; 7 days
row,SMILES,percent growth
1,CCc1ccc([C@@H]2C[C@H](C(F)(F)F)n3ncc(C(=O)NCc4ccc(OC)cc4)c3N2)cc1,60.8%
2,CO[C@@H](C(=O)N1Cc2[nH]nc(NC(=O)c3ccc(N4CCN(C)CC4)cc3)c2C1)c1ccccc1,157%
3,COC(=O)c1c(NC(=O)c2cc3ccccc3oc2=O)sc2c1CCN(Cc1ccccc1)C2,111%
4,NC(=O)c1cc(-c2ccsc2)ccc1OCCOc1ccccc1,103%
5,O=C(Nc1c(O)cccc1-c1nc2c(C(=O)O)cccc2o1)c1cc(-c2ccccc2)on1,113%
6,O=C1[C@@H](Oc2ccccc2)[C@@H](c2ccc(Cl)cc2)N1CCn1cnc2c(NCc3ccccc3)ncnc21,98.5%
7,COc1ccc(-c2nn(C(C)C)c3ncnc(N)c23)cc1OC,22.9%
8,Cc1cc(Nc2ccncc2)n2nc(C)c(-c3ccccc3Cl)c2n1,103%
9,COc1cc(NC(=O)Cc2nn(C)c(=O)c3ccccc23)ccc1Cl,116%
10,Cc1ccc(S(=O)(=O)n2cc(-c3ccnc(N)c3)c3cc(Br)cnc32)cc1,25.4%
11,c1ccc(Oc2ccc(-c3cncc(-c4ccc5[nH]ccc5c4)n3)cc2)cc1,92.6%
12,CS(=O)(=O)N1CCC(CCn2nc(Cc3cccc4ccccc34)c3c(N)ncnc32)CC1,81.9%
13,COc1cccc(CC(=O)N2CCC(n3c(C)nc4ccc(F)cc43)CC2)c1,118%
14,O=C(NCc1nnc2n1CCCCC2)c1ccc(-c2ccc(F)cc2)o1,87.7%
15,O=C(CN1CCOCC1)Nc1ccc2ncnc(Nc3ccc(OCc4cccc(F)c4)c(Cl)c3)c2c1,79.4%
16,OC[C@H]1O[C@@H](n2c3ccc(Cl)cc3c3c(-c4cc5ccccc5o4)ncnc32)C(O)[C@H]1O (stereo partly drawn),121%
17,O=C(NCCc1ccn(-c2ccccc2)n1)C1CCCCC1,49.1%
18,Cc1ccc(S(=O)(=O)N2CCN(C(=O)c3cc(-c4ccccc4)[nH]n3)CC2)cc1,146%
19,Cc1nc(-c2ccccn2)nc(NCCc2ccc(S(C)(=O)=O)cc2)c1Cl,118%

row,SMILES,percent growth
1,O=C(Cn1ccnc1[N+](=O)[O-])NCc1ccccc1,129%
2,CC1COC2(CCN(c3nc(=O)c4cc(C(F)(F)F)cc([N+](=O)[O-])c4s3)CC2)O1 (stereo not drawn),79.4%
3,COc1cccn2c(C(=O)N3CCCCC3)c(C(F)(F)F)nc12,85.7%
4,Cc1nnc(NC(=O)c2cn(-c3ccccc3)nc2-c2ccccc2C)o1,92.6%
5,CN(C)CCNC(=O)N1CCCN(c2ncnc3cc(-c4ccccc4)sc23)CC1,64.5%
6,Cc1cc(C(=O)Nc2cnn(Cc3ccc(Cl)cc3Cl)c2)no1,121%
7,CCCS(=O)(=O)N1CCC(CO)(Cc2ccccc2C(F)(F)F)CC1,37.4%
8,CCn1cnc2c(Nc3cc(F)cc(F)c3)nc(C#N)nc21,95.2%
9,Nc1ccc(C(=O)Nc2ccc(-c3nc4ccccc4o3)cc2)cc1,100%
10,N#Cc1nc(-c2ccccc2)oc1S(=O)(=O)c1ccc(Cl)cc1,31.4%
11,FC(F)(F)c1cnc(Sc2nnc(-c3ccncc3)o2)c(Cl)c1,82.4%
12,Clc1ccc(CCNc2cc(-c3ccccc3)nc3ncnn23)cc1,108%
13,Cc1nc2ccccn2c1C(=O)NCc1ccc(Cl)cc1,33.1%
14,Cc1ccc(-c2cc(C(=O)Nc3cccnc3)c3cc(Br)ccc3n2)cc1,90.5%
15,Clc1cccc(C(c2ccc(CN3CCNCC3)cc2)n2ccnc2)c1 (stereo not drawn),115%
16,Cc1ccc(NC(=O)c2cc(S(=O)(=O)NC(C)(C)C)ccc2C)nc1,78.4%
17,C[C@H]1c2cccc(O)c2C(=O)C2=C(O)[C@]3(O)C(=O)C(C(N)=O)=C(O)[C@@H](N(C)C)[C@@H]3[C@@H](O)[C@@H]21,121%
18,Cc1cc(C)cc(COc2ccc3c(C)c(CCC(=O)O)c(=O)oc3c2C)c1,84.8%
19,CC(C(=O)Nc1ccc2oc(-c3ccncc3)nc2c1)c1ccccc1 (stereo not drawn),77%
